ADAM17 inh – inhibits human ADAM17. P78536. recombinant ADAM17, EDANS/DABCYL FRET peptide cleavage. inhibition, % at 6.95 µM. hit rate 0.83% among 370,000. AID 720648;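 active = inhibition above the mean of compounds lying between control limits plus 3 SD, set per campaign, cut at about 8.5% in these data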;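 note: 0% = DMSO-only wells as the low control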
AHR act – activators of human aryl hydrocarbon receptor | P35869 | activation, % at 5 µM | AHR-responsive luciferase reporter cells, luminescence | hit rate 2.5% among 320,000; in the data active = activation above about 47%;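 note: 0% = vehicle wells and 100% = reference agonist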
Target sequence (P35869 whole entry, looked up): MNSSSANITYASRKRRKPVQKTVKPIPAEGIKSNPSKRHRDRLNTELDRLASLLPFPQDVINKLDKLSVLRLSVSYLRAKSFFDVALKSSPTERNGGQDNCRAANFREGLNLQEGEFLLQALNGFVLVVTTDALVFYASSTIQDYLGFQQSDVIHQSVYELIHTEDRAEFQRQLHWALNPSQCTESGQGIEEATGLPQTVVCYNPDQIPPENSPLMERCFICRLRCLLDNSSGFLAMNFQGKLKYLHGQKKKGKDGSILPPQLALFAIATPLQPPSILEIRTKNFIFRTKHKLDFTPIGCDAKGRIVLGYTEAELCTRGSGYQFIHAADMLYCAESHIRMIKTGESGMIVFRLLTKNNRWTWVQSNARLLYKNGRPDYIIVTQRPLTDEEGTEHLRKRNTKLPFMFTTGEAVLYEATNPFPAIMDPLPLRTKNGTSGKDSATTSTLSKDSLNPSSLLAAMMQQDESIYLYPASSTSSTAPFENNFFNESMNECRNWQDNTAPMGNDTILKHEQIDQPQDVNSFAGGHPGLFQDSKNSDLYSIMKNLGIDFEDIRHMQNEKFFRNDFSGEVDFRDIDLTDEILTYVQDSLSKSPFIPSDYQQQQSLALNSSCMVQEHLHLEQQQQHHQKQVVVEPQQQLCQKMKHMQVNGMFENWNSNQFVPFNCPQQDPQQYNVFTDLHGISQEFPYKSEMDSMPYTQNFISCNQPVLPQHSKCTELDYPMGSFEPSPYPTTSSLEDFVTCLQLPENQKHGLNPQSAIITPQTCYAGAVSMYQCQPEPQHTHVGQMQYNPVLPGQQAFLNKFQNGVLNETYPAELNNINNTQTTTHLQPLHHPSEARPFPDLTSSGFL
rCAG binder – molecules binding r(CAG) RNA repeats | r(CAG) RNA repeat, TO-PRO-1 dye displacement fluorescence | inhibition, % at 3 µM | hit rate 1.3% among 370,000;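 active = inhibition above the plate cutoff, the mean of all test compounds on that plate plus 3 SD, cut at about 35% in these data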;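 note: 0% = DMSO alone and 100% = 100 µM mitoxantrone as full dye displacement; higher means more dye released from RNA so lower well fluorescence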
ADAM10 inh – ADAM10 inhibition, QFRET primary screen; inhibition, % at 7 µM; hit rate 0.62% among 370,000; O14672; recombinant ADAM10, EDANS/DABCYL FRET peptide cleavage, 3 h;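 active = inhibition above a per-campaign cutoff equal to the mean of compounds falling between control-based bounds plus 3 SD, cut at about 20% in these data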;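 note: 0% = DMSO wells while the 100% control is not disclosed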
GRIN3A LBD mod – NR3A (human) ligand-binding domain modulation | NR3A LBD differential scanning fluorimetry, Tm shift; 0% = protein alone, 100% = glycine-bound protein | Tm shift relative to glycine control, % at 25 µM | hit rate 2.5% among 340,000;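 active = melting temperature shift of at least 10% of the positive control shift, at one fixed dose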
proKLK7 act – activates the human kallikrein-7 zymogen; activation, % at 7 µM; purified proKLK7, EDANS-DABCYL substrate fluorescence; 100% is mature enzyme control, 0% vehicle; AID 652039; hit rate 0.9% among 370,000;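 active = activation above the mean of all tested compounds plus 3 SD, computed per campaign excluding outliers beyond control limits, cut at about 13% in these data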
AHR act confirm – human AHR activation, confirmation. shares compounds with AHR act. human cells, AHR-responsive luciferase reporter, luminescence. activation, % at 9 µM. hit rate 87% among 2,300; in the data active = activation above about 49%;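 note: HepG2 hepatoma cells carrying a DRE-driven firefly luciferase reporter; 0% = vehicle wells and 100% = reference agonist wells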
PXR act counter – counter-screen for AHR activators: human PXR activators | cell-based PXR reporter, luciferase luminescence | shares compounds with AHR act | hit rate 88% among 2,300 | AID 434939 | activation, % at 11.6 µM; in the data active = activation above about 11%;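 note: human hepatoma DPX-2 cells expressing full-length human PXR; 0% = DMSO and 100% = reference agonist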
An asterisk follows results filed as active; · = no result given. An excerpt weighted towards active compounds, which were near 7% of everything screened.

SMILES | ADAM17 inh | AHR act | rCAG binder | ADAM10 inh | GRIN3A LBD mod | proKLK7 act | AHR act confirm | PXR act counter
COc1ccc(-c2cc(-c3nnc(SCC(=O)Nc4cccc(Cl)c4C)n3N)[nH]n2)cc1 | 2 | · | 13 | -8 | · | 0 | · | ·
Cc1ccccc1OCc1nc2ccccc2c(=O)n1/N=C/c1c[nH]c2ccccc12 | 3 | 85* | 5 | 4 | 0 | 1 | 35 | 89*
COc1cc2c(cc1NC(=O)c1cc(-c3ccncc3)nc3ccccc13)oc1ccccc12 | -9 | 83* | 6 | -19 | -22 | 0 | 71* | 13*
O=C(/C=C(\Nc1ccc(Cl)c(Cl)c1)c1ccccc1)c1ccccc1 | -6 | · | 2 | -6 | · | 0 | · | ·
Cc1ccc(NCc2nc3ccccc3n2C)cc1 | 1 | 80* | -2 | -7 | 0 | -1 | 66* | 12*
CC(C)CC(=O)Nc1ccc2c(c1)nc(CCN1CCOCC1)n2C | -14 | 0 | -4 | -41 | 0 | 0 | · | ·
Cc1ccc(C2c3c(n[nH]c3C)C(=O)N2Cc2ccccc2)cc1 (stereo not given) | 2 | · | -1 | 13 | · | 0 | · | ·
COc1ccc(C(=O)COc2ccccc2C(N)=O)cc1 | -1 | 3 | -2 | 4 | 0 | -1 | · | ·
O=C(Nc1cc(-c2nc3ncccc3o2)ccc1Cl)c1cccs1 | -9 | 134* | 6 | -35 | 3 | -6 | 98* | 47*
Clc1ccc(C2=Nc3cc(Cl)ccc3OC2)cc1 | -3 | 104* | 1 | -8 | 0 | -7 | 129* | 6
O=C(Nc1ccc2c(c1)OCO2)c1cc(-c2ccncc2)nc2ccccc12 | 2 | 94* | 6 | 4 | -2 | 0 | 95* | 35*
CCOC(=O)c1[nH]c(C)c(C(=O)OCc2ccc(C)cc2)c1C | 0 | 7 | 1 | 7 | 3 | 0 | · | ·
Cn1nc(NC(=O)C(F)(F)F)c2ncc(-c3ccc(Cl)cc3)nc21 | 1 | 134* | 0 | 5 | 3 | 0 | 131* | 37*
COCCN1CCCc2nc(-c3ccc(Br)cc3)ccc21 | -32 | · | 5 | -116 | · | 3 | · | ·
O=C(c1c(F)cccc1F)N1CCC(Oc2cccnc2)CC1 | -5 | · | 0 | -5 | · | 0 | · | ·
O=C(CCn1ccc2ccccc21)Nc1ccc(N2CCOCC2)cc1 | -3 | 2 | 2 | -6 | -1 | 0 | · | ·
CCCCC(=NCCc1c(C)[nH]c2ccc(OC)cc12)C1=C(O)CC(c2ccccc2)CC1=O (stereo not given) | -3 | 7 | 4 | 0 | -5 | -1 | · | ·
O=C(Nc1ccc(Cl)cc1)Nc1ccon1 | 0 | 97* | 1 | -12 | 14* | 1 | 76* | 14*
Cc1nc(-c2ccccn2)sc1C(=O)Nc1ccc(F)cc1F | -3 | 95* | -5 | -4 | 0 | 0 | 44 | 26*
CN1CCc2c(sc3c2c(=O)n(-c2ccc(Cl)cc2)c2nncn32)C1 | -3 | 1 | -1 | -14 | -1 | 0 | · | ·
CCCCNC(=S)N(C)/N=C/c1ccc2c(c1)OCO2 | 4 | 159* | -1 | 0 | -1 | 0 | 68* | 26*
O=C(C=Cc1cccnc1)c1ccccc1 | -1 | · | 1 | -19 | 0 | 0 | · | ·
CN1CCN(C2=C(Cl)C(=O)N(CCc3ccccc3)C2=O)CC1 | -7 | 1 | -9 | -10 | -3 | 0 | · | ·
Cc1cccc(NC(=S)NN(Cc2ccccc2)c2ccccc2)c1C | 3 | 116* | 2 | 11 | 0 | 0 | 108* | 214*
CCCCOCC1CN(CCCC)S(=O)(=O)c2c(cccc2N2CCCCC2)O1 (stereo not given) | 3 | · | 2 | 5 | · | 1 | · | ·
SMILES | ADAM17 inh | AHR act | rCAG binder | ADAM10 inh | GRIN3A LBD mod | proKLK7 act | AHR act confirm | PXR act counter
COc1ccc(NC(=O)c2c[nH]c(=O)n(-c3ccc(C)c(C)c3)c2=O)cc1OC | -2 | 13 | 11 | -4 | 3 | 0 | · | ·
CCOC(=O)C1(Cc2ccc(OC)cc2)CCN(C(=O)c2cc3ccccc3[nH]2)CC1 | 7 | 105* | 0 | 7 | -18 | 0 | 89* | 40*
Cc1ccc(NC(=O)c2noc3c2CCc2ccccc2-3)cc1 | -1 | 102* | 1 | 3 | 2 | 0 | 133* | 20*
N#Cc1c(SCC(N)=O)nsc1SCc1ccccc1Cl | 0 | 101* | 1 | 9 | -37 | 1 | 83* | 22*
c1ccc(Nc2nc(-c3cccs3)cs2)nc1 | 1 | 117* | 9 | 5 | -1 | -1 | 155* | 23*
CSCc1c(C(=O)Nc2ccc3c(c2)OCO3)oc2ccccc12 | 5 | 92* | 11 | -4 | -12 | -1 | 109* | 45*
Cc1ccc(-n2c(=O)[nH]cc(C(=O)Nc3ccc4c(c3)OCO4)c2=O)cc1C | 4 | 88* | 7 | -2 | 0 | 0 | 68* | ·
Cc1cc(NC(=O)c2c(-c3c(F)cccc3Cl)noc2C)no1 | -3 | -1 | -5 | -4 | 1 | 1 | · | ·
O=C(N/N=C/c1cn(Cc2ccccc2)c2ccccc12)c1cccnc1 | -2 | 86* | -1 | -10 | -13 | -1 | -9 | -3
Nc1nc2ccc(NC(=O)c3ccco3)cc2s1 | 0 | 82* | 5 | 1 | -2 | 0 | 52* | 15*
COc1ccc(NC(=O)Nc2ccc(F)cc2)c(C)c1 | -6 | 111* | -1 | -11 | 3 | 0 | 11 | 25*
CCOC(=O)c1ccc2c(c1)nc(-c1ccc(F)cc1)c1nccn12 | -1 | 85* | 0 | -5 | 3 | 0 | 99* | 24*
COc1ccc(/C=C2/SC(=S)N(CC(=O)O)C2=O)cc1OCc1ccc(Cl)cc1 | -3 | 2 | 29 | 1 | -2 | 0 | · | ·
Cc1ccc2nc(N/N=C/c3ccco3)cc(C)c2c1 | -45 | 121* | 4 | -119 | 2 | -2 | 177* | 23*
CCC[C@H]1[C@@H](OC(=O)NCc2cccc(C(F)(F)F)c2)CC[C@@]23CCCN2C(=O)CCC[C@@H]13 | 7 | · | · | 13 | · | · | · | ·
COC(=O)c1ccc(CSc2nc3ccccc3c(=O)n2-c2ccc(OC)c(OC)c2)o1 | -1 | 5 | 1 | 8 | 0 | -2 | · | ·
Fc1ccc2nc(Nc3nc4cc5c(cc4s3)OCO5)sc2c1 | -26 | 119* | 6 | -65 | 31* | -1 | 80* | 19*
CC(=O)Nc1ccc(NC(=O)CSc2nnc(-c3ccco3)o2)cc1 | 3 | 0 | 1 | 11 | -2 | 0 | · | ·
COC(=O)[C@]12C[C@H](CC(=O)NCCCN3CCCC3=O)C(=O)N(Cc3ccccc3)C1=C[C@H](COCc1ccccc1)O[C@@H]2C | 1 | · | 0 | 5 | · | 0 | · | ·
